Assay outcomes (PubChem BioAssay)
KCNQ2 inh: blocks the rat KCNQ2 potassium channel. B-score at 10 µM. 310,000 tested, 1.1% active. CHO-K1 KCNQ2, FluxOR thallium flux, 20 min; active compounds read low. O88943. AID 2156;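 active = fluorescence ratio B-score at most minus 3 library SDs, with starting brightness B-score within 2 library SDs, cut at about -5.5 in these data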
Target sequence (O88943 whole entry, looked up): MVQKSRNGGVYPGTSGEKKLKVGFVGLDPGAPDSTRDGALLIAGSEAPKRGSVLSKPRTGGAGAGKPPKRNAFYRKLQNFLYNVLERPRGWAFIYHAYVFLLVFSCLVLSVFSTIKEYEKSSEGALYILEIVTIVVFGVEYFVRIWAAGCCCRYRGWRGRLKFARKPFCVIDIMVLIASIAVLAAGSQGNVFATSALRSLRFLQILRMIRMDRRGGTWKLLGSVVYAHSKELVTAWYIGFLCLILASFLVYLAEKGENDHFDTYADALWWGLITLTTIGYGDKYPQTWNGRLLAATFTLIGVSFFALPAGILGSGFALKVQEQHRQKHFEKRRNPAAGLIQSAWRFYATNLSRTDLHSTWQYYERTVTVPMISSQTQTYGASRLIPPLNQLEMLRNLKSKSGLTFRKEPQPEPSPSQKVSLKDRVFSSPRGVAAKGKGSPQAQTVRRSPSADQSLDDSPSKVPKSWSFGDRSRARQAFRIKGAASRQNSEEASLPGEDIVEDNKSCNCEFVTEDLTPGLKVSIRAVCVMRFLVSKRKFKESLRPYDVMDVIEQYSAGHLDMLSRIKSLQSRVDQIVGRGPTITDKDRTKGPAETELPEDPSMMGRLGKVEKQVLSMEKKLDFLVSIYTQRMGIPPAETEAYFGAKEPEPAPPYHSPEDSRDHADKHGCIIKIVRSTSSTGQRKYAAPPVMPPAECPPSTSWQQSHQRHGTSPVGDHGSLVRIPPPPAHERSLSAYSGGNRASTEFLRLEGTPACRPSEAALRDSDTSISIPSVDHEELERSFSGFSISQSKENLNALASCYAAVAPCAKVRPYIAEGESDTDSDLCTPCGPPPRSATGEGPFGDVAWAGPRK
KCNQ2 pot: KCNQ2 (rat) channel potentiation. O88943. CHO-K1 KCNQ2, FluxOR thallium flux fluorescence; active compounds read high. B-score at 10 µM. 310,000 tested, 0.54% active. AID 2239;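 active = fluorescence ratio B-score at least 3 SD of library B-scores, with initial fluorescence B-score within 3 of them, cut at about 5.3 in these data; same plate scores as AID 2156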;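 also: B-score of peak minus minimum over baseline fluorescence ratio after K+ and Tl+ stimulus; positive B-score means potentiation of KCNQ2 with more thallium influx and brighter signal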
Active calls of the source: *; i = inactive; . = not tested or not shown. In the library only some 1.6% were active in any assay of this set; here they are far more common.

SMILES	KCNQ2 inh	KCNQ2 pot
CC12CCC(C(=O)Nc3cccc(Cl)c3)(C(Br)C1=O)C2(C)C (centres undefined)	i	7*
C=CCC1(C#N)C(SC)=NC2=C(C(=O)CC(C)(C)C2)C1c1ccc(Br)cc1 (centres undefined)	-6.6*	-6.6
CC(C)(C)NC(=O)CSc1nc(Cc2ccccc2)nc2ccccc12	i	.
COc1ccc2nc(SCC(=O)NCc3ccc(S(N)(=O)=O)cc3)[nH]c2c1	i	1.2
CC(=O)c1ccc(S(=O)(=O)N2CCN(C(=O)CSC(=S)N3CCCC3)CC2)cc1	i	.
COc1ccc(C)cc1NC(=O)C(=O)NNC(=O)COc1ccc(Cl)cc1	i	11*
CCCc1nc2oc3c(Cl)ncnc3c2c2c1CCCC2	i	0.39
CN(C)c1ccc(C(=O)c2ccccc2C(=O)O)c(O)c1	i	0.86
COc1ccc(CCN2CC(C(=O)N(C)CCOc3ccccc3)CCC2=O)cc1 (centres undefined)	i	.
CC(=O)Nc1ccc(C(=O)N/N=C/c2cc(Br)cc(Br)c2O)cc1	i	.
Cc1cc(/C=C2\SC(N)=NC2=O)c(C)n1-c1ccc(F)cc1	i	0.15
N#Cc1cc([N+](=O)[O-])cnc1N(CCO)CCO	i	0.33
COC(=O)c1ccc(COC(=O)c2ccc(N(C)C)cc2)cc1	i	.
NNc1ccc2c(C(F)(F)F)cc(C(F)(F)F)nc2n1	i	0.33
COc1ccc(S(=O)(=O)N2CCN(c3ccc(C)cc3C)CC2)cc1OC	i	.
CCOC(=O)c1c(NC(=O)/C=C/C(=O)O)sc(C)c1-c1ccc(C(C)(C)C)cc1	i	7*
NC1=NS(=O)(=O)NC1c1ccc(F)cc1 (centres undefined)	i	.
O=c1c2ccccc2nc(COc2ccccc2)n1/N=C/c1ccc(O)c(O)c1	i	.
CC(=O)OCC(=O)Nc1c(C)cc(C)cc1C	i	0.64
COc1ccc(NC(=O)/C(Cl)=C(/Cl)S(=O)(=O)Cc2ccc(C)cc2)cn1	i	5.4*
CCc1ccc(-c2cc(C)no2)cc1S(=O)(=O)N1CCC(C)CC1	i	.
CN(C)S(=O)(=O)c1ccc(N2CCCC2)c(C(=O)OCC(=O)N2CCN(c3ccccc3)CC2)c1	i	1.1
Cc1cc(C)nc(Sc2ncnc(N)c2[N+](=O)[O-])n1	i	.
O=C(NCCc1ccccc1)[C@@H]1CC=C[C@@H]2CCN(C3CCCCC3)C(=O)[C@@H]21	i	.
Cc1ccc([N+](=O)[O-])cc1N/C=C1\CCCCC1=O	i	.
SMILES	KCNQ2 inh	KCNQ2 pot
Cc1ccc(C(=O)N/N=c2\sc3ccccc3n2C)cc1	i	12*
Cc1cc(C)c2[nH]c(=O)c(C(c3nnnn3CC3CCCO3)N3CCC(C)CC3)cc2c1 (centres undefined)	i	.
C=CCn1c(SCc2cc(=O)n3ccsc3n2)nc2sc(C)c(C)c2c1=O	-9*	-9
CCN(Cc1ccccc1)C(=O)c1cc(-c2ccc(OC)c(OC)c2)nc2ccccc12	-6.4*	-6.4
COc1ccc(-c2cc(-c3ccccc3)nc(Cl)n2)cc1OC	i	.
COC(=O)c1cn(NC(=O)Cc2cccc(OC)c2)c(=O)c2ccccc12	i	7.2*
COc1ccc(N(CC(=O)N2CCc3ccccc3C2)S(=O)(=O)c2ccccc2)cc1	i	.
Cc1cccc2cc(CN(Cc3ccco3)C(=O)Nc3cccc(C#N)c3)c(Cl)nc12	i	.
Oc1ccc(N=Nc2cccc(Cl)c2)cc1C=Nc1ccc(N2CCOCC2)cc1	i	1.4
CC1CC(C)(C)NC(=S)N1CCC(=O)N1CCc2ccccc2C1 (centres undefined)	i	0.38
Cc1cccc(C(=O)NNC(=O)c2ccc(Cl)cc2)c1O	i	0.27
CCc1ccc(NC(=O)c2ccc(NC3=NC4CS(=O)(=O)CC4S3)cc2)cc1 (centres undefined)	i	.
COc1ccc(-c2cc(C(=O)NCC3CCCO3)c3cc(C)ccc3n2)cc1 (centres undefined)	-5.6*	-5.6
Cc1ccc(S(=O)(=O)NC(=O)NC(C)c2ccc(F)cc2)cc1 (centres undefined)	i	2.1
COc1ccc(S(=O)(=O)Nc2cc3c4c(oc3c3ccccc23)CC(C)(C)CC4=O)cc1	-6.5*	-6.5
Cc1ccc(C(C)NC(=O)c2ccncc2)cc1C (centres undefined)	i	1
O=[N+]([O-])c1cc(C(F)(F)F)ccc1Sc1ccc2ccccc2n1	i	.
Cc1cc(C)c(Cn2c3ccccc3c3cnn(CC(=O)NCCN4CCOCC4)c(=O)c32)c(C)c1	i	1.6
CCc1ccc(C(=O)CSc2n[nH]c(-c3ccncc3)n2)cc1	i	6.3*
CC(C)(C)NC(=O)CN(Cc1ccc2c(c1)OCO2)C(=O)CNS(=O)(=O)c1ccccc1	i	.
COc1ccc(S(=O)(=O)Nc2cc3c4c(c2)C(C)C(=O)N4CCC3)cc1OC (centres undefined)	i	0.7
CCN(CCCNC(=O)CCCN1C(=O)COc2ccc(C)cc21)c1cccc(C)c1	-6.3*	-6.3
Cc1ccc(-c2nc3ccccc3c(=O)n2O)cc1	i	3.6
Cc1cc(C(=O)NCc2ccccc2Cl)n(-c2ccccc2)n1	i	.
CN(c1ccccc1)S(=O)(=O)c1cccc(NC(=O)CSc2ncc(C(F)(F)F)cc2Cl)c1	i	9.7*
SMILES	KCNQ2 inh	KCNQ2 pot
Clc1ccc(OCc2cn3ccccc3n2)c2ncccc12	-6.6*	-6.6
Cc1ccc(C(O)(CCN2CCCCC2)c2ccccc2)cc1 (centres undefined)	i	.
O=C(CCC(=O)c1cccs1)NCc1cccc(C(F)(F)F)c1	-6.4*	-6.4
Cn1c2ccccc2c(=O)c2c(=O)n(C3CCCCC3)c(-c3ccco3)nc21	i	6.7*
Cc1cccc(C)c1NC(=O)c1nc(S(=O)(=O)Cc2ccccc2)ncc1Cl	i	.
O=C(Nc1ccccc1)c1c2c(nc3ccccc13)CCCC2	-8.2*	-8.2
Cc1ccc(S[C@@H](CCN2CC[C@H](C(C)(C)C)CCC2=O)c2ccccc2)cc1	-5.8*	-5.8
O=C(CSc1nnc(Cc2cccs2)n1C1CCCCC1)N1CCCc2ccccc21	-6.5*	-6.5
CNC(=S)N/N=C/c1c(C)c(C(=O)c2ccc(F)cc2)n2ccccc12	i	0.78
Cn1nc(-c2ccccn2)nc2c(=O)n(C)c(=O)nc1-2	i	7.4*
CCOc1ccc(N=C2NC(=O)S/C2=C\c2ccc(N(C)C)cc2)cc1	i	0.46
COc1cc(OC)c(C2CC(=O)N3CN(C)CSC3=C2C#N)cc1OC (centres undefined)	i	1.3
O=C(Nn1c(-c2ccccc2)nc2ccccc2c1=O)c1ccco1	i	0.08
O=C(Nc1nc2n(n1)C(c1ccccc1)CC(c1ccc(Cl)cc1)N2)c1ccco1 (centres undefined)	-7.2*	-7.2
Cc1ccc(-n2[nH]c(C)c(/C=N/Nc3ccc([N+](=O)[O-])cc3[N+](=O)[O-])c2=O)cc1	i	1.9
Cc1noc(C)c1CSc1nc2ccccc2c(=O)n1-c1ccccc1	-7.1*	-7.1
